Bioassay records from PubChem BioAssay.
Most compounds without a hit are left out; they make up all but 21% or so of the library.
IL-1B inflam inh: blocks inflammasome-driven IL-1 beta release; THP-1 LPS/ATP IL-1B secretion, AlphaLISA, 16 h; hits give low values; activity change, % at 57.5 µM; 4.7% of 360,000 active; in the data active = activity change below about -50%; inconclusive = mostly about -30% to -49%
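Secreted IL-1B measured by AlphaLISA bead assay after 16 h compound exposure of THP-1 cells; compounds (final up to 57.5 uM) added 1 h before LPS (250 ng/mL) and ATP (1.25 mM) stimulation; lower signal means less secretion.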
DT40 TDP1 CPT: DT40-hTDP1 cell growth loss with CPT. chicken DT40 Tdp1-/-;hTDP1 cells + 20 nM CPT, ATP luminescence, 48 h. Potency, µM (titrated, usually from 46.2 µM), usual class: inhibitors. 12% of 420,000 active; note: nearly all actives have a fitted effect of over 55% in size
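Chicken DT40 Tdp1-/- cells stably complemented with human TDP1 were seeded at 400 cells/well in medium containing 20 nM camptothecin, exposed to pin-transferred compounds, and grown at 37 °C for at least 48 hr. Viability was read as ATP luminescence.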
ClpP mod: qHTS Assay for Activators of ClpP; ATP-dependent Clp protease proteolytic subunit (Bacillus subtilis (strain 168)), P80244; purified B. subtilis ClpP, FRET peptide cleavage, 20 min; Potency, µM (doses to about 57.5 µM); 1.9% of 340,000 active; active = well fitted falling curve with a large enough effect; inconclusive = small, poorly fitted or top-dose-only effect; inactive = no such curve, though single readings can be large or run the other way; note: the source files actives as falling curves though it sought activators and does not explain the sign; nearly all actives have a fitted effect of over 65% in size
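Buffer: 100 mM Tris/HCl pH8, 100 mM KCl, 0.05% low protease BSA, 2.5% glycerol, 0.01% Tween-20. ClpP 10 microg/mL final; 20 min RT; delta FRET normalized to ADEP and DMSO controls.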
TDP1 cell noCPT: qHTS for Inhibitors of human tyrosyl-DNA phosphodiesterase 1 (TDP1): qHTS in cells in absence of CPT | 15% of 420,000 active | Potency, µM (titrated, usually from 46.2 µM), usual class: inhibitors | DT40 Tdp1-/- hTDP1 cells, no CPT, ATP luminescence, 48 h; note: nearly all actives have a fitted effect of over 55% in size
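A cellular qHTS used chicken DT40 cells lacking endogenous Tdp1 but carrying stably transfected human TDP1. Compounds were applied without camptothecin, and cell growth kinetics were judged by ATP-dependent luminescence after ≥48 hr.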
DRD3 agonist: D3 dopamine receptor (human) agonism. D3R DiscoveRx beta-arrestin cells, luminescence, 90 min. max activation, %. 0.58% of 410,000 active; in the data active = max activation above about 30%
Target sequence (P35462 whole entry, looked up): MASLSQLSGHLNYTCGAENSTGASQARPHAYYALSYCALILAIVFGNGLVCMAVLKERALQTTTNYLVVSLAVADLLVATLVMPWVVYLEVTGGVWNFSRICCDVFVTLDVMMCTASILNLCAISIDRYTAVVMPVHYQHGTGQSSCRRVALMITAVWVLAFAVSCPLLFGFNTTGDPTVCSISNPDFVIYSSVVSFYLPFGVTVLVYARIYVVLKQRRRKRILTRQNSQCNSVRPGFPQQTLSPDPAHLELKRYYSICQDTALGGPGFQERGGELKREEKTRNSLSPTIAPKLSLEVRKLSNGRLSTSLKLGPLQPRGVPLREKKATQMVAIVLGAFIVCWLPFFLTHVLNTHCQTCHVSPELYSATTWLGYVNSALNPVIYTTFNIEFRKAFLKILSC
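Cells at 1500/well, incubated overnight, then treated with pinned compounds (dopamine as control) for 90 min at 37 degrees C. DiscoveRx reagent added for 30 - 60 minutes at room temperature; luminescence read.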
D3 antag: antagonists of human D3 dopamine receptor | P35462 | D3R cells, DiscoveRx beta-arrestin luminescence, antagonist mode; hits give low values | max response, negative = inhibition, % | 2.5% of 360,000 active; in the data active = max response below about -50%; inconclusive = no clear call, values can overlap the other calls
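Cells expressing the human receptor were seeded at 1500 cells/well, incubated overnight at 37 degrees C in 5% CO2, then exposed to library compounds with dopamine controls for 90 minutes at 37 degrees C before luminescent detection.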
Numbers stand for hits; 0 = inactive; ? = inconclusive; - = no result shown. Unless noted, calls come from the whole dose curve; as a rule, active = well fitted inhibition curve with a large enough effect; inconclusive = small, poorly fitted or top-dose-only effect; inactive = flat fitted curve, though single readings scatter.

SMILES	IL-1B inflam inh	DT40 TDP1 CPT	ClpP mod	TDP1 cell noCPT	DRD3 agonist	D3 antag
COc1cc(CCCN2CCNC[C@@H]2Cc2ccc(O)cc2)cc(OC)c1OC	0	0	0	0	0	0
COc1cccc(/C=N/NC(=O)c2ccc(=O)n(C)c2)c1O	0	5.8µM	0	6.5µM	0	0
COc1cccc(CN(C)CC(=O)Nc2c(C)cccc2C(C)C)c1	0	?	-	?	0	0
CN(Cc1ccccc1)C(=O)c1ccc(NC(=O)Cc2ccc(NC(=O)C3CCN(C(=O)C4CCCCC4)CC3)cc2)cc1	0	23µM	0	16µM	0	?
COc1ccc([N+](=O)[O-])cc1/C=N/NC(=O)CNC(=O)c1cccc(F)c1	0	0	0	?	0	-116.9
C/C(CCc1oc2ccccc2c1-c1ccc(C)o1)=N/O	0	?	?	18µM	0	0
COc1ccccc1OCC(=O)N1CCC(c2nc3ccccc3o2)CC1	-	?	0	?	0	-
CCOC(=O)c1sc(NC(=O)CC(C)c2ccccc2)nc1C (configuration not stated)	0	13µM	-	3.7µM	0	0
C[C@@]12CCC=C[C@H]1[C@H](c1ccc(F)c(/C=C/c3ccccc3)c1)N(Cc1ccccc1)C2=O	0	?	28µM	16µM	0	0
CCN(CC)C(=O)[C@H]1CC(CC(=O)NC/C=C(\C)CCC=C(C)C)C(=O)N2CCc3c([nH]c4ccc(OC)cc34)[C@]12C (some centres not stated)	-78	?	0	?	0	0
O=C(O)CCc1nn2c3ccccc3n(CCO)c2nc1=O	0	0	-	0	0	0
Cc1ccc(NC(=O)CN2CCSc3ccc(S(=O)(=O)N4CCCC4)cc32)cc1C	-	-	?	-	0	-
C[C@@H]1CCCCO[C@H](CN(C)Cc2ccc(Cl)c(Cl)c2)[C@@H](C)CN([C@H](C)CO)C(=O)c2cc(N(C)C)ccc2O1	?	18µM	0	23µM	0	0
COc1ccc(C(=O)NC(=S)Nc2nc(C)cc(C)n2)cc1Br	0	0	-	0	0	0
COc1cc(OC)c2ccc(=O)oc2c1C(CCN1CCCC(C)C1)c1ccc2c(c1)OCO2 (configuration not stated)	0	10µM	0	15µM	0	?
O=C(c1[nH]c(C(F)(F)F)nc1-c1ccccc1)N1CCN(c2ccccc2)CC1	0	4.6µM	0	4.1µM	0	0
CCOc1ccc(NC(=O)C2=C(C)C(=O)OC23CCC(C)CC3)cc1 (configuration not stated)	0	?	0	16µM	0	0
Cc1cccc(OCC(O)CN2C(C)(C)CC(O)CC2(C)C)c1 (configuration not stated)	0	0	0	0	0	0
CCCn1c(SCC(=O)Nc2ccc(NC(=O)CC)cc2)nc2c1c(=O)n(C)c(=O)n2C	0	0	-	20.6µM	0	0
Cc1cc(C)c(C(N)=O)c(Nc2cccc(Cl)c2C)n1	0	?	0	?	0	0
CCc1ccccc1NC(=O)Cn1c(=O)n(CCCCCC(=O)NCc2ccc(C)cc2)c(=O)c2sccc21	-	?	0	?	0	-
CCOC(=O)c1cccc(NC(=O)N2CC(CC)Sc3ccccc32)c1 (configuration not stated)	-	?	0	?	0	-
Cc1ccc(-c2nnc(NC(=O)Cc3ccc(F)cc3)o2)c(C)c1	0	10µM	0	12µM	0	0
C=CCn1c(=O)c(C(=O)Nc2cccnc2)c(O)c2ccccc21	0	?	0	?	0	0
Cc1cccc(C)c1NC(=O)CCCN1CC(C)OC(C)C1 (configuration not stated)	0	0	0	0	0	0
SMILES	IL-1B inflam inh	DT40 TDP1 CPT	ClpP mod	TDP1 cell noCPT	DRD3 agonist	D3 antag
Cc1ccc(NC(=O)CC2S/C(=N/N=C3/NC(=O)CS3)NC2=O)cc1 (configuration not stated)	0	0	0	0	0	?
Cc1ccc(/C=N/NC(=O)CSc2nc3ccccc3s2)o1	0	0	0	0	0	0
COCCCNc1oc(-c2ccc(COc3ccccc3C)o2)nc1C#N	-	?	0	?	0	-
Cc1ccc(NCCC(=O)c2cccs2)cc1Cl	0	7.3µM	0	9.2µM	0	0
O=C(Nc1cccc(S(=O)(=O)N2CCOCC2)c1)c1cnn2c(C(F)F)cc(-c3ccccc3)nc12	0	?	-	?	0	0
Cc1cccc(NC(=O)c2ccc(N(C)C3CCCCC3)c([N+](=O)[O-])c2)n1	?	21µM	0	16µM	0	0
COc1ccc(/C(C)=N/NC(=O)c2ccccc2OCc2ccccc2)c(OC)c1	0	?	-	?	0	0
